# PubChem BioAssay
# Calls of active or inactive are those of the source.
# How the values were obtained:
# [1] = binders of probe aFSTL3 on microarray, primary screen, stem cell growth factor project, biochemical, small-molecule microarray, fluorescence 635/667 (AID 1064); details: higher = more signal;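 further: measures binding of the biotinylated anti-FSTL3 antibody to printed compounds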
# [2] = binders from COS7 lysate, DM2A8 probe, primary screen, torsin A project, cell lysate, small-molecule microarray, fluorescence 635/667 (AID 1065); details: higher = more signal, COS7 lysate expressing mutant human TOR1A
# [3] = binders of probe aFGF2 on microarray, primary screen, stem cell growth factor project, biochemical, small-molecule microarray, fluorescence 635/667 (AID 1067); details: higher = more signal;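 further: measures binding of biotinylated aFGF2 protein to printed compounds on slides; z-score merges feature fluorescence and signal-to-noise across triplicate slides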
# [4] = binders of probe aFGF10 on microarray, primary screen, stem cell growth factor project, biochemical, small-molecule microarray, fluorescence 635/667 (AID 1071); details: higher = more signal;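 further: score merges 667 nm spot intensity and signal to noise from triplicate slides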
# [5] = molecular target: Neurogenic locus notch homolog protein 2 (Homo sapiens) (UniProt Q04721); assay: Notch2 binders on small-molecule microarrays, primary screen, biochemical, small-molecule microarray, 635 nm fluorescence, stem cell growth factors (AID 1073); details: Notch2 binding, higher = more signal
# [6] = molecular target: Pro-neuregulin-1, membrane-bound isoform (Homo sapiens) (UniProt Q02297); assay: NRG1 binders on small-molecule microarrays, primary screen, psychiatric disease protein project, biochemical, small-molecule microarray, fluorescence 635/667 (AID 1075); details: NRG1 binding, 635 nm fluorescence, higher = more signal;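 further: score combines 667 nm spot fluorescence with signal to noise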
# [7] = tested on: Neuregulin-1 EGF-like domain; assay: binders of neuregulin-1 EGF-like domain, primary screen, biochemical, small-molecule microarray, 635 nm fluorescence (AID 1081); details: small-molecule microarray binding, higher = more signal;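 further: binding of the protein to compounds printed on small-molecule microarray slides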
# [8] = FRG1 promoter luciferase signal modulators, primary screen, FRG1 inhibition for FSHD, cell-based, C2C12 myotubes, firefly/Renilla luciferase, luminescence (AID 1084); details: higher = more signal, called active from +8 up or from −8 down
# [9] = binders of probe aFST on microarray, primary screen, stem cell growth factor project, biochemical, small-molecule microarray, fluorescence 635/667 (AID 1086); details: higher = more signal;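 further: score merges 667 nm fluorescence with signal-to-noise of each printed compound spot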
# [10] = binders of probe aHhip on microarray, primary screen, stem cell growth factor project, biochemical, small-molecule microarray, fluorescence 635/667 (AID 1087); details: higher = more signal;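 further: score merges spot fluorescence at 667nm with spot signal to noise ratio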
# Chain of Neurogenic locus notch homolog protein 2 (Homo sapiens) (Q04721 whole entry, looked up, canonical isoform): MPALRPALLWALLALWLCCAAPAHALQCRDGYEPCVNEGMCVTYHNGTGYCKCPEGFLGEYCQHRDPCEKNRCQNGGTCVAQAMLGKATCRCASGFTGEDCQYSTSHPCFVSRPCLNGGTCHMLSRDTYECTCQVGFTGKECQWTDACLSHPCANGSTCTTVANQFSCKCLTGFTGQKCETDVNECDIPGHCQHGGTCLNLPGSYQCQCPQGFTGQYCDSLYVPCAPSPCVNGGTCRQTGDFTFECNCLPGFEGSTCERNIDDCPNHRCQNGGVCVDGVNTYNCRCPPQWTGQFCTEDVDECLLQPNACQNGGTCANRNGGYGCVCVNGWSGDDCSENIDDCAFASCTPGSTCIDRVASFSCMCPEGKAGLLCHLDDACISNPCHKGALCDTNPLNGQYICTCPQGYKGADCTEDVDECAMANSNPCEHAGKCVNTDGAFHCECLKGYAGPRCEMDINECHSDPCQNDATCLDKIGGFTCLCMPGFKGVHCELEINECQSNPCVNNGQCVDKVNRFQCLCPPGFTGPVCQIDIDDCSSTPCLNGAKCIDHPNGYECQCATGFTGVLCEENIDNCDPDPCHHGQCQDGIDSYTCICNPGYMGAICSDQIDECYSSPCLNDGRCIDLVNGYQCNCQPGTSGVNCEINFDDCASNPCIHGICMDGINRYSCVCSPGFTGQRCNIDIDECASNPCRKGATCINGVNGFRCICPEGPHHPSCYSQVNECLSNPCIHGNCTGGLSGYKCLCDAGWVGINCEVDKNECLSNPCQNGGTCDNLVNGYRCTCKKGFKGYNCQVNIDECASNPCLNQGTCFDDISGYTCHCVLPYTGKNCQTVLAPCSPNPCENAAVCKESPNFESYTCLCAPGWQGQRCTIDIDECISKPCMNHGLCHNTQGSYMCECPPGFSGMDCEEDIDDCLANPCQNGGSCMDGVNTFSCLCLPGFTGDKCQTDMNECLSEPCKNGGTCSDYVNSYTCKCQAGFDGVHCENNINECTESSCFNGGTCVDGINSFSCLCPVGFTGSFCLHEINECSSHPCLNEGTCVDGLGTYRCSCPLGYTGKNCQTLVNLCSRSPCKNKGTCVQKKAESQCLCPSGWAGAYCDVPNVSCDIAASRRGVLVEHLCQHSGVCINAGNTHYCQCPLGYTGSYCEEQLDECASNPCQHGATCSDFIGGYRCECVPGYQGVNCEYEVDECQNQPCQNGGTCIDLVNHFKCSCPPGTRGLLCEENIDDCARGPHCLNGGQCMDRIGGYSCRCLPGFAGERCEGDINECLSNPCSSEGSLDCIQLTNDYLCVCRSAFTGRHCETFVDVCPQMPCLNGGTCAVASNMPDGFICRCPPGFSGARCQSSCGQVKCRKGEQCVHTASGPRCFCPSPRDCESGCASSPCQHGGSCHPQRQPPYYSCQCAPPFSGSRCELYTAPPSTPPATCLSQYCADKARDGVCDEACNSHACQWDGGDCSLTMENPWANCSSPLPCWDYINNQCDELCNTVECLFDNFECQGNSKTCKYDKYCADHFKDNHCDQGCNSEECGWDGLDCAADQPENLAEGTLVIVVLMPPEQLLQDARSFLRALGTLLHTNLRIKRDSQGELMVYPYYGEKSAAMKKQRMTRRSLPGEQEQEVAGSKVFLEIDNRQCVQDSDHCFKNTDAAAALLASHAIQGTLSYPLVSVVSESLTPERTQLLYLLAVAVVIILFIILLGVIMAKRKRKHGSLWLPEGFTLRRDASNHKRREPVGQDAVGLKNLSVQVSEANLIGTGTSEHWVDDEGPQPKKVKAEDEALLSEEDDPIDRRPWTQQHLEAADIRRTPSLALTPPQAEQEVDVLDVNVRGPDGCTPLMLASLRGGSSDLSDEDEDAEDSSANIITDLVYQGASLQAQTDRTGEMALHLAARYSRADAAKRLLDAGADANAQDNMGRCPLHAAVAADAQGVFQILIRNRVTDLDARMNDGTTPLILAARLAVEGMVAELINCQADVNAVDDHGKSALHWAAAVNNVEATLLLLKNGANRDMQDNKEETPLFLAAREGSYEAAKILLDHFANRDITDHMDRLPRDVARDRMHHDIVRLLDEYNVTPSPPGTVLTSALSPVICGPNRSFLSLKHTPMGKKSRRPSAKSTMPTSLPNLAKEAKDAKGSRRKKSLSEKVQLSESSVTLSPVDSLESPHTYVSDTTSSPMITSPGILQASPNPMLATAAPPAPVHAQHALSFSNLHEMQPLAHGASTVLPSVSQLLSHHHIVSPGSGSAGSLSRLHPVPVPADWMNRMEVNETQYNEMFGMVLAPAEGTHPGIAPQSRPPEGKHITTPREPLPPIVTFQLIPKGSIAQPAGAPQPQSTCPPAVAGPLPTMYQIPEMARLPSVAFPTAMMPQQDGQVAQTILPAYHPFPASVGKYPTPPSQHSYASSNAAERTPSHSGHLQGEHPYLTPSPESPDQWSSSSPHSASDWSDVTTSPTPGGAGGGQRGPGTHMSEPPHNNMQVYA
# Chain of Pro-neuregulin-1, membrane-bound isoform (Homo sapiens) (Q02297 whole entry, looked up, the tested form may be a part, canonical isoform): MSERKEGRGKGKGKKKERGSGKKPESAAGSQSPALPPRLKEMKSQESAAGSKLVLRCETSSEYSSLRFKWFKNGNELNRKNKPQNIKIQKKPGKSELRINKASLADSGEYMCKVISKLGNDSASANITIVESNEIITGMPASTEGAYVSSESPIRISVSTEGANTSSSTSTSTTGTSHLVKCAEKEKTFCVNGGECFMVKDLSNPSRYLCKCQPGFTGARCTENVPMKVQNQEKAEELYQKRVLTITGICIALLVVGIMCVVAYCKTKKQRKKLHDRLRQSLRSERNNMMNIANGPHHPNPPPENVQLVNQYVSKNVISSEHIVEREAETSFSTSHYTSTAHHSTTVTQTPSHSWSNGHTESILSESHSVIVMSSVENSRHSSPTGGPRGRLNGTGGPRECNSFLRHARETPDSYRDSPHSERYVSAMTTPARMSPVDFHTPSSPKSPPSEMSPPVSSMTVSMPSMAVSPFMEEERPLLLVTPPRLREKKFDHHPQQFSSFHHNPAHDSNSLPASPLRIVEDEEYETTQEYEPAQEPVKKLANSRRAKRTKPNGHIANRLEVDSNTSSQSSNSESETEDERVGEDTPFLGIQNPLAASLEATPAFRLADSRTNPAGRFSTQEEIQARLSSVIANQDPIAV
SMILES,composite z-score [1],composite z-score [2],composite z-score [3],composite z-score [4],composite z-score [5],composite z-score [6],composite z-score [7],z-score [8],composite z-score [9],composite z-score [10]
[N-]=[N+]=Nc1ccccc1[C@H]1OC(c2ccc(OCCCO)cc2)=N[C@@]1(Cc1ccccc1)C(=O)NCC(O)CO (stereo not given in full),0.277,0.0899,0.0528,0.231,1.36,1.19,1.12,2.22 (inactive),1.03,-0.0541
CCOC(=O)C1=CC[C@@H](c2ccc(OC)cc2)N(S(=O)(=O)c2ccc(C)cc2)[C@H]1CC,-0.295,0.495,-0.067,0.398,1.66,1.13,1.11,-3.47 (inactive),1.14,-0.0645
C=C1C(=O)C=C2CN(C(=O)c3ccccc3)[C@@](Cc3ccc(OC)cc3)(C(=O)OC)[C@@H]12,0.53,0.442,0.369,1.01,1.72,2.09,1.29,2.08 (inactive),0.924,0.212
O=C(NCc1ccccc1)[C@@H]1c2ccccc2C(=O)N(Cc2cc(C(F)(F)F)cc(C(F)(F)F)c2)[C@H]1c1ccc(CO)cc1,-0.501,1.62,-0.118,0.409,0.685,0.71,1.27,-0.354 (inactive),0.423,0.0505
CC(C)=CCCC(C)=CC(O)C1C=CC2C(=O)NC(=O)C2N1Nc1ccc(Cl)cc1Cl (stereo not given),0.235,0.401,0.234,0.214,0.933,1.86,0.915,1.89 (inactive),0.901,0.0373
CCCC=C(CCC)[C@@H](NC(=O)c1ccc(C(F)(F)F)cc1)c1ccc(C(F)(F)F)cc1,0.625,0.629,0.171,0.669,1.57,1.82,0.588,-4.76 (inactive),1.04,-0.0965
C=CCC(OC(C)=O)[C@@H]1[C@@H](N(Cc2cc3ccccc3o2)C(=O)c2cccc3ccccc23)c2cc(OCCCO)ccc2N1C(=O)c1ccc2ccccc2n1 (stereo not given in full),1.68,0.27,-0.116,0.0823,0.16,-0.0193,-0.112,-1.53 (inactive),-0.061,-0.125
COc1ccc(C#Cc2ccc3c(c2)[C@]2(C(=O)N3)[C@H](C(=O)O)[C@H]3C(=O)O[C@H](c4ccccc4)[C@H](c4ccccc4)N3[C@@H]2c2ccccc2OCCO)cc1,-1.04,0.485,-0.095,0.991,1.26,0.566,1.07,0.205 (inactive),-0.515,-0.583
COC(=O)C[C@H]1O[C@@]2(C[C@@H]1[Si](C)(C)C)C(=O)N(C)c1ccccc12,-0.469,0.105,-0.129,0.487,0.833,0.22,0.672,-0.933 (inactive),0.607,-0.0645
COc1ccc(C(O)C2C=CC3C(=O)N(c4ccccc4)C(=O)C3N2Nc2ccc(C#N)cc2)cc1OCc1ccccc1 (stereo not given),1.98,1.55,0.19,0.472,1.34,2.02,0.823,0.686 (inactive),1.09,0.0053
C=C(C)[C@@H]1CC=C(C(O)C2C=CC3C(=O)N(C)C(=O)C3N2Nc2ccc([N+](=O)[O-])cc2[N+](=O)[O-])CC1 (stereo not given in full),0.661,0.294,-0.144,0.431,1.68,1.74,1.36,0.404 (inactive),1.46,-0.0003
CCCCCCc1nc(Cc2cc(OC)c(OC)c(OC)c2)cc2c1[Si](C(C)C)(C(C)C)O[C@H]2c1ccccc1,-0.557,0.251,-0.0599,0.0804,0.191,-0.0387,-0.712,-0.361 (inactive),0.0506,0.0677
Cc1ccc(S[C@]2(C(=O)NCCCN(C)C)CC(=O)N(Cc3ccccc3C(F)(F)F)[C@@H]2c2ccc(CO)cc2I)cc1,-0.73,-0.0283,-0.21,-0.211,-0.733,1.51,1.13,0.241 (inactive),0.216,-0.54
COC(=O)[C@@]1(Cc2ccc(OC)cc2)[C@H]2c3cc(C(=O)N4CCCC4)n(Cc4ccc(C(F)(F)F)nc4)c3C[C@H]2CN1C(=O)c1ccccc1,0.308,0.374,-0.102,0.999,1.21,1.66,1.24,0.491 (inactive),-0.25,0.388
COc1cc(CO)cc(I)c1O[C@H]1C=C(C(=O)NCCO)C[C@@H](NC2CCCCCC2)[C@@H]1O,-0.606,0.174,-0.0114,0.998,0.618,-0.0274,0.716,0.999 (inactive),-0.0564,-0.0994
COC(=O)[C@@]1(Cc2ccc(F)cc2)[C@H]2c3cc(C(=O)N4CCCC4)n(Cc4ccccn4)c3C[C@H]2CN1C(=O)c1ccccc1,0.116,-0.89,0.272,1.22,1.71,1.29,1.4,0.755 (inactive),0.987,0.685
CN(C)CCCCNC(=O)[C@H]1C[C@H]2C(=O)NCC(=O)N2[C@H]1c1ccc(O)cc1,-0.772,-1.42,-0.273,-0.814,-0.929,0.68,1.07,5.11 (inactive),0.0525,-0.407
COCCOC(=O)N1C(=O)[C@@]2(c3ccccc31)[C@H](c1ccc(O)cc1)N1[C@H](c3ccccc3)[C@H](c3ccccc3)OC(=O)[C@H]1[C@@H]2C(=O)N1CCCCCCC1,3.84,1.88,0.949,0.802,1.07,2.5,1.29,-3.25 (inactive),3.5,3.27
CC(C)=CCCC(C)=CC(O)C1C=CC2C(=O)NC(=O)C2N1Nc1ccccn1 (stereo not given),-0.631,1.6,0.059,1.16,1.57,0.966,1.23,-0.385 (inactive),1.21,-0.109
CC(C)NC(=O)[C@@]1(c2ccc([N+](=O)[O-])cc2)CC(=O)N(CC23CC4CC(CC(C4)C2)C3)[C@@H]1c1ccc(CO)cc1,1.43,0.522,0.516,1.02,1.42,1.9,1.18,-3.57 (inactive),1.86,1.11
CC(C)(C)N1CC=CC23O[C@@H]4C=CCCOC(=O)C4[C@H]2C(=O)N(CCCCCCO)[C@@H]3C1=O (stereo not given in full),-0.0477,-1.39,-0.0628,0.0493,-0.615,1.36,1.56,0.908 (inactive),-0.0273,-0.236
C=C(C)[C@@H]1CC=C(C(O)C2C=CC3C(=O)N(c4ccccc4)C(=O)C3N2Nc2ccc([N+](=O)[O-])cc2)CC1 (stereo not given in full),-0.308,0.356,-0.0784,1.05,1.61,1.07,1.24,-0.0111 (inactive),1.57,0.167
COc1ccc([Si](C)(C)[C@@H]2[C@@H](CC(=O)N3Cc4ccccc4C[C@H]3CO)O[C@]3(C(=O)N(Cc4ccc(N5CCOC5=O)cc4)c4ccccc43)[C@H]2C)cc1,-0.169,0.669,-0.178,0.284,0.405,1,1.09,-2.85 (inactive),0.27,0.0274
C=C(/C(=C/C[C@@H](OC(C)=O)c1cccc(OCCO)c1)c1cnc2ccccc2c1)C(C)C,-0.121,0.197,-0.0242,0.76,0.693,0.41,1.08,2 (inactive),0.0752,-0.0645
COC(=O)[C@@]1(Cc2ccc(F)cc2)[C@H]2c3cc(C(=O)N(C)C)n(C)c3C[C@H]2CN1C(=O)c1ccccc1,-0.187,-0.609,0.0364,1.08,1.58,1.12,1.16,0.736 (inactive),0.229,0.0677
COc1cc(C(O)C2C=CC3C(=O)N(c4ccccc4)C(=O)C3N2Nc2ccccc2F)cc(OC)c1OC (stereo not given),-0.0643,0.155,0.0253,0.935,1.64,1.93,1.29,1.26 (inactive),0.612,0.252
C=C(COC)C(=O)CC[C@@H](OC(C)=O)c1ccccc1OCCO,-0.215,-0.0765,-0.102,1.39,-0.54,0.695,0.326,0.151 (inactive),0.406,-0.0994
CC1CC/C=C\[C@H]2OC34C=CCN(C(C)(C)C)C(=O)[C@H]3N(CCCO)C(=O)[C@@H]4C2C(=O)O1 (stereo not given in full),0.142,-0.0052,-0.0063,0.716,-0.858,0.647,1.28,-0.281 (inactive),0.182,-0.169
